Reference: PubChem BioAssay (Tox21)
Records with an inconclusive call do not appear. Active and inactive are the calls of the source. Unless noted, calls follow the shape of the full dose curve.

Experiments:
[1] = target: Thyrotropin receptor (Homo sapiens) (UniProt P16473); assay: qHTS assay to identify small molecule agonists of the thyroid stimulating hormone receptor (TSHR) signaling pathway (AID 1224843); details: TSHR-HEK293 cells, cAMP HTRF, agonist mode, 30 min; series mostly up to 92.4 µM; also: nearly all actives have a fitted effect of over 45% in size
Outline: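 Screening of the Tox21 10K collection used HEK293 cells engineered with TSHR at 800 cells per well. After a 30-min room-temperature compound exposure, HTRF cAMP reagents were added and fluorescence recorded 1 h later.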

[2] = qHTS assay to identify small molecule agonists of the hypoxia (HIF-1) signaling pathway - cell viability counter screen (AID 1224844); details: HRE-bla ME-180 viability, CellTiter-Glo luminescence, 17 h; series mostly up to 76.8 µM; also: nearly all actives have a fitted effect of over 50% in size
Outline: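 Cells (HRE-bla ME-180, 2,000 per well) sat 5 hrs at 37C, got compound for 17 hrs, were read for CCF4-AM FRET, and were finally lysed with CellTiter-Glo for a 30 min room-temperature luminescence read.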

[3] = qHTS assay to identify small molecule agonists of H2AX (AID 1224845; active = well fitted activation curve with a large enough effect in the signal ratio in the repeat runs, not every such curve was filed as active; the % refers to the signal ratio); details: CHO-K1 phospho-H2AX Ser139 HTRF, 3 h; series mostly up to 154 µM
Outline: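 Phospho-H2AX Ser139 measured by HTRF (ex 320 nm; em 665 and 620 nm) after 24 hr antibody incubation. Compounds, 15 concentrations, 0.76% DMSO, were applied to CHO-K1 cells for 3hr at 37C before lysis.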

[4] = qHTS assay to identify small molecule agonists of the hypoxia (HIF-1) signaling pathway (AID 1224846; active = well fitted activation curve with a large enough effect in the signal ratio in the repeat runs, not every such curve was filed as active; the % refers to the signal ratio); details: HRE-bla ME-180 cells, beta-lactamase ratio, 17 h; series mostly up to 76.8 µM
Outline: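 A low-serum medium (0.5% dialyzed FBS) holding 2,000 HRE-bla ME-180 cells per well is preincubated for 5 hrs, dosed with compounds by pintool, and kept a further 17 hrs at 37C, 5% CO2 before CCF4-AM FRET detection of beta-lactamase.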

[5] = qHTS assay to identify small molecule agonists of H2AX - cell viability counter screen (AID 1224847); details: CHO-K1 viability, CellTiter-Glo luminescence, 3 h; series mostly up to 154 µM; also: top concentration of the series differs between compounds; nearly all actives have a fitted effect of over 30% in size
Outline: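 Viability of CHO-K1 (wild type) cells after 3 hr compound exposure was measured by CellTiter-Glo luminescence.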

[6] = qHTS assay to identify small molecule antagonists of the estrogen related receptor (ERR) signaling pathway from Tox21 library (AID 1224848; active = well fitted curve in the direction sought with a large enough effect in the repeat runs; an effect the other way counts as inactive or inconclusive; also: nearly all actives have a fitted effect of over 50% in size); details: ERR reporter cell line, luciferase antagonist mode, 18 h; series mostly up to 92.4 µM
Outline: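 Antagonist-mode screen of the Tox21 10K library in an NTP-provided ERR reporter cell line; 18 h compound exposure at 37 C, luminescence measured with ONE-Glo.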

[7] = qHTS assay to identify small molecule agonists of the estrogen related receptor (ERR) signaling pathway from Tox21 library (AID 1224849); details: ERR reporter cell line, ONE-Glo luciferase, 18 h; at 92.4 µM (top of the series) unless noted; also: nearly all actives have a fitted effect of over 15% in size
Outline: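 Screening used an NTP-provided ERR luciferase cell line. Compounds in DMSO were added 6 h after seeding and left 18 h at 37 C before a 30 min ONE-Glo step and luminescence reading.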

[8] = qHTS RealTime-Glo MT Cell Viability Assay in HepG2 cells - 24 hour (AID 1224867; active = well fitted curve in the direction sought with a large enough effect in the repeat runs; an effect the other way counts as inactive or inconclusive; also: nearly all actives have a fitted effect of over 50% in size); details: RealTime-Glo luminescence; series mostly up to 76.8 µM
Outline: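 HepG2 suspension premixed with RealTime-Glo reagents is plated at 600 cells per well and left 5 h at 37 C/5% CO2. Compounds in DMSO then go in, and bioluminescence reflecting viable cell number is recorded over 40 h.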

[9] = A CellTox Green Cytotoxicity Assay to monitor cytotoxicity in HEK293 cells - 0 hour (AID 1224869; active = well fitted curve in the direction sought with a large enough effect in the repeat runs; an effect the other way counts as inactive or inconclusive; also: nearly all actives have a fitted effect of over 50% in size; also: potency is read from the fitted curve at half-maximal effect); details: CellTox Green fluorescence; series mostly up to 76.8 µM
Outline: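 Fluorescence intensity, read at 0, 8, 16, 24, 32 and 40 h of compound treatment, reflected dye binding to DNA of dead HEK293 cells; compounds (23 nL, DMSO) were added 5 h after plating cells with reagent.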

[10] = qHTS RealTime-Glo MT Cell Viability Assay in HEK293 cells - 32 hour (AID 1224868; active = well fitted curve in the direction sought with a large enough effect in the repeat runs; an effect the other way counts as inactive or inconclusive; also: nearly all actives have a fitted effect of over 50% in size; also: potency is read from the fitted curve at half-maximal effect); details: RealTime-Glo luminescence; series mostly up to 76.8 µM
Outline: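 Reads taken at 0, 8, 16, 24, 32 and 40 h from the same wells. HEK293 cells (600/well) carried RealTime-Glo reagents from seeding, with compound added after a 5 h settle at 37 C.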
% is scaled to controls: 0 for no effect and ±100 for the full control effect.

Chain of Thyrotropin receptor (Homo sapiens) (P16473 whole entry, looked up): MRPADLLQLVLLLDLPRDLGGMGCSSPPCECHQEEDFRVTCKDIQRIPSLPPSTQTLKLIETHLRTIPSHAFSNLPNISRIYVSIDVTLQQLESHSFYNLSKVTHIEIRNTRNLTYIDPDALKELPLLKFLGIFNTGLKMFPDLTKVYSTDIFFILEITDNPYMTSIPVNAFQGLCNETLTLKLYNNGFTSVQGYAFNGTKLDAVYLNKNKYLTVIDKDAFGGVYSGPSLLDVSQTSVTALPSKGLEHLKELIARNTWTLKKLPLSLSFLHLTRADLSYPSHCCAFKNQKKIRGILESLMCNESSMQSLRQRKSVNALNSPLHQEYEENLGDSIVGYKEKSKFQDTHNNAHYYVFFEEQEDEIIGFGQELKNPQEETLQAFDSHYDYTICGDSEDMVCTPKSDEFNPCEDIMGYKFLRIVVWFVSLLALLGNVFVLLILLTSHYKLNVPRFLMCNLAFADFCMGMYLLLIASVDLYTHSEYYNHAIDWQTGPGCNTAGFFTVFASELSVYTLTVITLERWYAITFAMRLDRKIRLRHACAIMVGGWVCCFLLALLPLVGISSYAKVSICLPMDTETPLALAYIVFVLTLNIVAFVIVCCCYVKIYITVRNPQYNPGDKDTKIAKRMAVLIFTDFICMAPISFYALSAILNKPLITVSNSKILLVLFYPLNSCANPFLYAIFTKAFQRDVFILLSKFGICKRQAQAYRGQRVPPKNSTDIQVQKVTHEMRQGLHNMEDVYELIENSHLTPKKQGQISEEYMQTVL

COc1cc(C)ccc1C(C)C
inactive: Potency [1] | Potency [2] | Potency [3] | outcome [4] | Potency [5] | Potency [6] | activity change, positive = activation [7] -0.104% | Potency [8] | Potency [9]

C1CSCCS1
inactive: Potency [1] | Potency [2] | Potency [3] | outcome [4] | Potency [5] | Potency [6] | activity change, positive = activation [7] 3.63% | Potency [8] | Potency [10] | Potency [9]

COC(=O)/C=C(/C)N
inactive: Potency [1] | Potency [2] | Potency [3] | outcome [4] | Potency [5] | Potency [6] | activity change, positive = activation [7] 7.53% [at 42.5 µM] | Potency [8] | Potency [10]

CC/C=C\CCOC(=O)CCCCC
inactive: Potency [1] | Potency [2] | Potency [3] | outcome [4] | Potency [5] | Potency [6] | activity change, positive = activation [7] 5.28% | Potency [8] | Potency [10]

CCOC(=O)NCCC[Si](OCC)(OCC)OCC
inactive: Potency [1] | Potency [2] | Potency [3] | outcome [4] | Potency [5] | Potency [6] | activity change, positive = activation [7] -9.42% | Potency [9]

CCc1cc2cc(OC)c(OC)cc2c(Cc2ccccc2)n1
active: Potency [10] 16.9 µM
inactive: Potency [1] | Potency [2] | Potency [3] | outcome [4] | Potency [5] | Potency [6] | activity change, positive = activation [7] -12.2% [at 42.5 µM] | Potency [8]

CCN1CC(CCN2CCOCC2)C(c2ccccc2)(c2ccccc2)C1=O (centres undefined)
inactive: Potency [1] | Potency [2] | Potency [3] | outcome [4] | Potency [5] | Potency [6] | activity change, positive = activation [7] -6.21% [at 42.5 µM] | Potency [8] | Potency [10] | Potency [9]

Cc1ccc([N+](=O)[O-])cc1Cl
active: activity change, positive = activation [7] 14.6%
inactive: Potency [1] | Potency [2] | Potency [3] | outcome [4] | Potency [5] | Potency [6] | Potency [8] | Potency [10] | Potency [9]

CCOc1ccc(NC(N)=O)cc1
inactive: Potency [1] | Potency [2] | Potency [3] | outcome [4] | Potency [5] | Potency [6] | activity change, positive = activation [7] 1.88% | Potency [8] | Potency [9]

O=C1CCC(C2CCCCC2)CC1
active: Potency [9] 43.6 µM
inactive: Potency [1] | Potency [2] | Potency [3] | outcome [4] | Potency [5] | Potency [6] | activity change, positive = activation [7] -9.72% | Potency [8]

CC(C)CCCCCCc1ccc(OCCOCCO)cc1
inactive: Potency [1] | Potency [2] | Potency [3] | outcome [4] | Potency [5] | Potency [6] | activity change, positive = activation [7] -10.7% | Potency [8] | Potency [10] | Potency [9]

CC(C)(C)c1cccc(O)c1
inactive: Potency [1] | Potency [2] | Potency [3] | outcome [4] | Potency [5] | Potency [6] | activity change, positive = activation [7] 1.25% | Potency [8] | Potency [10] | Potency [9]

CCc1nnc(NS(=O)(=O)c2ccc(N)cc2)s1
inactive: Potency [1] | Potency [2] | Potency [3] | outcome [4] | Potency [5] | Potency [6] | Potency [8] | Potency [10] | Potency [9]

O=C1C=CC(=O)O1
inactive: Potency [1] | Potency [2] | Potency [3] | outcome [4] | Potency [5] | Potency [6] | Potency [8] | Potency [10] | Potency [9]

CCCc1c2oc(C(=O)O)cc(=O)c2cc2c(=O)cc(C(=O)O)n(CC)c12
inactive: Potency [1] | Potency [2] | Potency [3] | outcome [4] | Potency [5] | Potency [6] | activity change, positive = activation [7] 1.31% [at 42.5 µM] | Potency [8] | Potency [10] | Potency [9]

CCCCC1CCC(=O)O1 (centres undefined)
inactive: Potency [1] | Potency [2] | Potency [3] | outcome [4] | Potency [5] | Potency [6] | Potency [8] | Potency [10]

Oc1ccccc1C=NCc1ccccc1
inactive: Potency [1] | Potency [2] | Potency [3] | outcome [4] | Potency [5] | Potency [8] | Potency [10] | Potency [9]

N#Cc1ccc(C(c2ccc(C#N)cc2)n2cncn2)cc1
inactive: Potency [1] | Potency [2] | Potency [3] | outcome [4] | Potency [5] | Potency [8] | Potency [9]

CCCNC(C)(C)COC(=O)c1ccccc1
inactive: Potency [1] | Potency [2] | Potency [3] | outcome [4] | Potency [5] | Potency [6] | Potency [10] | Potency [9]

CCC/C=C/CO
inactive: Potency [1] | Potency [2] | Potency [3] | outcome [4] | Potency [5] | Potency [8] | Potency [10] | Potency [9]

CN(C)C(=O)NC1(c2ccccc2)CCN(CCC[C@]2(c3ccc(Cl)c(Cl)c3)CCCN(C(=O)c3ccccc3)C2)CC1
inactive: activation [1] -9.82% [at 19 µM] | activity change, negative = cytotoxicity [2] -18.7% [at 15.8 µM] | activation (H2AX phosphorylation) [3] 5.48% [at 31.6 µM] | activation [4] 0.323% [at 15.8 µM] | activity change, negative = cytotoxicity [5] -0.817% [at 31.6 µM] | activity change, negative = cytotoxicity [8] -9.68% [at 15.8 µM] | cytotoxicity [9] -1.6% [at 15.8 µM]

O=Cc1ccc(F)c(Br)c1
inactive: Potency [1] | Potency [2] | Potency [3] | outcome [4] | Potency [5] | Potency [8] | Potency [10]

O=C(O)c1cccc(Cl)c1Cl
inactive: Potency [1] | Potency [2] | Potency [3] | outcome [4] | Potency [5] | Potency [8] | Potency [10] | Potency [9]

CCCC(CCC)(C(=O)OCC)C(=O)OCC
inactive: Potency [1] | Potency [2] | Potency [3] | outcome [4] | Potency [5] | Potency [8] | Potency [10] | Potency [9]
